Assay results: the supplement of paper PMC6089552
Hit rate of the full screen: of about 3,200 compounds, about 300 (9.4%) showed activity. The full list was thinned out, with actives kept by preference.

Tested on: A673/TR/shEF
Test: cell viability (LOESS-normalised, relative to median of negative controls) (log2 ratio); higher = more viable cells (less compound effect), active = hit call of the paper (over 3 MAD below the median)
Conditions: treatment time: 72 h
Method in brief: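 Doxycycline, present or absent from 24 h before compounds, was used to induce EWS-FLI1 shRNA knockdown in A673/TR/shEF Ewing sarcoma cells at 1,500 per well in 384-well plates. Cells then received library compounds at two or more concentrations, or DMSO controls, for three days. Viability was measured by CellTiter-Glo luminescence on an Envision reader, and per-plate LOESS correction, division by the negative-control median and log2 transformation followed.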

[1] = 0.25 µM, library screen: screen1, EWS-FLI1 expression: high (no doxycycline)
[2] = 0.25 µM, library screen: screen1, EWS-FLI1 expression: low (doxycycline-induced shRNA knockdown)
[3] = 2.5 µM, library screen: screen1, EWS-FLI1 expression: high (no doxycycline)
[4] = 2.5 µM, library screen: screen1, EWS-FLI1 expression: low (doxycycline-induced shRNA knockdown)
[5] = 0.25 µM, library screen: screen2, EWS-FLI1 expression: high (no doxycycline)
[6] = 0.25 µM, library screen: screen2, EWS-FLI1 expression: low (doxycycline-induced shRNA knockdown)
[7] = 2.5 µM, library screen: screen2, EWS-FLI1 expression: high (no doxycycline)
[8] = 2.5 µM, library screen: screen2, EWS-FLI1 expression: low (doxycycline-induced shRNA knockdown)
[9] = 0.025 µM, library screen: screen2, EWS-FLI1 expression: high (no doxycycline)
[10] = 0.025 µM, library screen: screen2, EWS-FLI1 expression: low (doxycycline-induced shRNA knockdown)
[11] = 0.103 µM, library screen: screen3, EWS-FLI1 expression: high (no doxycycline)
[12] = 0.103 µM, library screen: screen3, EWS-FLI1 expression: low (doxycycline-induced shRNA knockdown)
[13] = 0.308 µM, library screen: screen3, EWS-FLI1 expression: high (no doxycycline)
[14] = 0.308 µM, library screen: screen3, EWS-FLI1 expression: low (doxycycline-induced shRNA knockdown)
[15] = 0.926 µM, library screen: screen3, EWS-FLI1 expression: high (no doxycycline)
[16] = 0.926 µM, library screen: screen3, EWS-FLI1 expression: low (doxycycline-induced shRNA knockdown)
[17] = 2.8 µM, library screen: screen3, EWS-FLI1 expression: high (no doxycycline)
[18] = 2.8 µM, library screen: screen3, EWS-FLI1 expression: low (doxycycline-induced shRNA knockdown)
[19] = 8.3 µM, library screen: screen3, EWS-FLI1 expression: high (no doxycycline)
[20] = 8.3 µM, library screen: screen3, EWS-FLI1 expression: low (doxycycline-induced shRNA knockdown)
[21] = 25 µM, library screen: screen2, EWS-FLI1 expression: high (no doxycycline)
[22] = 25 µM, library screen: screen2, EWS-FLI1 expression: low (doxycycline-induced shRNA knockdown)
[23] = 25 µM, library screen: screen3, EWS-FLI1 expression: high (no doxycycline)
[24] = 25 µM, library screen: screen3, EWS-FLI1 expression: low (doxycycline-induced shRNA knockdown)
[25] = 0.025 µM, library screen: screen1, EWS-FLI1 expression: high (no doxycycline)
[26] = 0.025 µM, library screen: screen1, EWS-FLI1 expression: low (doxycycline-induced shRNA knockdown)
[27] = 25 µM, library screen: screen1, EWS-FLI1 expression: high (no doxycycline)
[28] = 25 µM, library screen: screen1, EWS-FLI1 expression: low (doxycycline-induced shRNA knockdown)

Measured: cell viability (log2)

CN1C(=O)CN=C(c2ccccc2)c2cc(Cl)ccc21
inactive: [1] 0.0871 | [2] 0.0866 | [3] 0.123 | [4] 0.0545

C[C@]12CC[C@H]3[C@@H](CCC4=CC(=O)CC[C@@]43C)[C@@H]1CC[C@@H]2O
inactive: [1] 0.0751 | [2] -0.0159 | [3] 0.0937 | [4] -0.0498

O=c1cccc2n1CC1CC2CN2CCCCC12 (stereo unspecified)
inactive: [1] 0.16 | [2] 0.0123 | [3] 0.153 | [4] 0.0958

NCCc1cc(O)c(O)cc1O
inactive: [1] 0.0637 | [2] 0.155 | [3] 0.144 | [4] 0.129

CC(=O)OCC1=C(C(=O)O)N2C(=O)[C@@H](NC(=O)CCC[C@@H](N)C(=O)O)[C@H]2SC1
inactive: [5] 0.263 | [6] 0.114 | [7] 0.155 | [8] 0.174

CC[C@@]1(O)C(=O)OCc2c1cc1n(c2=O)Cc2cc3ccccc3nc2-1
inactive: [9] -0.0654 | [10] 0.049 | [12] -0.0714
active: [11] -1.01 | [1] -2.18 | [2] -0.586 | [5] -2.99 | [6] -0.42 | [13] -2.37 | [14] -0.543 | [15] -3.61 | [16] -0.88 | [3] -1.57 | [4] -0.388 | [7] -3.53 | [8] -0.945 | [17] -4.24 | [18] -1.16 | [19] -4.26 | [20] -1.3 | [21] -4.09 | [22] -1.25 | [23] -4.26 | [24] -2.33

C[C@]12CCC(=O)C=C1C=CC1C2CC[C@@]2(C)C1CC[C@@]2(O)CCC(=O)O (stereo partly specified)
inactive: [1] 0.0813 | [2] -0.0168 | [3] 0.15 | [4] -0.00183

O=C(O)CCCc1ccc(N(CCCl)CCCl)cc1
active: [21] -0.0762
inactive: [9] 0.0942 | [10] 0.0711 | [1] 0.0971 | [2] 0.0808 | [5] 0.12 | [6] 0.0418 | [3] 0.142 | [4] 0.131 | [7] 0.101 | [8] 0.11 | [22] 0.0238

Cn1c(CCCC(=O)O)nc2cc(N(CCCl)CCCl)ccc21
inactive: [11] 0.058 | [12] 0.0297 | [13] -0.00941 | [14] 0.026 | [15] -0.00645 | [16] 0.00947 | [17] -0.0453 | [18] -0.00369 | [19] 0.00708 | [20] 0.0974 | [23] -0.0533 | [24] 0.0463

N[C@@H](Cc1ccc(N(CCCl)CCCl)cc1)C(=O)O
inactive: [1] 0.0874 | [2] 0.0161 | [5] 0.175 | [6] 0.17 | [3] 0.00755 | [4] 0.0488 | [7] 0.22 | [8] 0.172

CC(=O)CC1CCCCN1 (stereo unspecified)
inactive: [1] 0.0906 | [2] -0.00634 | [3] 0.0756 | [4] -0.083

CC(=O)O[C@@H]1CC2C(C)(C)[C@H](O)C=C[C@]2(C)C2CC[C@]3(C)C(=CC(=O)O[C@H]3c3ccoc3)[C@@]21C (stereo partly specified)
inactive: [1] 0.113 | [2] 0.0781 | [3] 0.222 | [4] 0.195

CCc1cccc(CC)c1N(COC)C(=O)CCl
inactive: [1] 0.0413 | [2] -0.00378 | [3] 0.0617 | [4] 0.0338

CC1(C)C(C=C(Cl)Cl)C1C(=O)OC(C#N)c1cccc(Oc2ccccc2)c1 (stereo unspecified)
active: [27] -0.287 | [28] -0.665
inactive: [25] 0.0827 | [26] 0.0478 | [1] 0.102 | [2] -0.0402 | [3] 0.0354 | [4] -0.0899

CC(C)C(C(=O)OC(C#N)c1cccc(Oc2ccccc2)c1)c1ccc(Cl)cc1 (stereo unspecified)
inactive: [25] 0.0912 | [26] 0.0926 | [1] 0.0365 | [2] 0.00166 | [3] 0.0694 | [4] 0.0411 | [27] 0.0435 | [28] 0.0476

CC1(C)[C@H](C(=O)O[C@H](C#N)c2cccc(Oc3ccccc3)c2)[C@@H]1C=C(Br)Br
inactive: [25] 0.0513 | [26] -0.0407 | [1] 0.047 | [2] 0.086 | [3] 0.112 | [4] 0.12 | [27] -0.0163 | [28] 0.0977
